Test results reported in paper PMC8222333, “AsCas12a ultra nuclease facilitates the rapid generation of therapeutic cell medicines”.

Experiments:
Assay in all cases: Spec-seq (native PAGE EMSA with sequencing of bound and unbound); 25 mM Tris-HCl pH 7.4, 150 mM KCl, 5 mM MgCl2, 10% glycerol, 1 mM DTT, 40 ng/uL salmon sperm DNA; 400 nM Cas12a, 480 nM crRNA, 50 nM library, 37 C 1 h; native PAGE at room temperature; high values mean tight binding
Conditions in all cases: protein: recombinant
[1] = biological target: dAsCas12a E174R (Acidaminococcus sp., UniProt U2UMQ6 1-1307, E174R;D908A;E993A;D1235A)
[2] = biological target: dAsCas12a S542R (Acidaminococcus sp., UniProt U2UMQ6 1-1307, S542R;D908A;E993A;D1235A)
[3] = biological target: d-enCas12a (Acidaminococcus sp., UniProt U2UMQ6 1-1307, E174R;S542R;K548R;D908A;E993A;D1235A)
[4] = biological target: d-enCas12a-Ultra (Acidaminococcus sp., UniProt U2UMQ6 1-1307, E174R;S542R;K548R;M537R;F870L;D908A;E993A;D1235A)
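Further: relative affinity from the bound to unbound sequence frequency ratio in Spec-seq.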

B1: GCGC (dsDNA)
DNA 1: GCTATCTAGTGCTCAGTACGCACTGGCGCAGGAAACTTCTGGCAGGACCAGGTCATGAGATCGGAAGAGCACACGTCTGAACTCCAGTCA
DNA 2: TGACTGGAGTTCAGACGTGTGCTCTTCCGATCTCATGACCTGGTCCTGCCAGAAGTTTCCTGCGCCAGTGCGTACTGAGCACTAGATAGC
RNA: AAUUUCUACUCUUGUAGAUAGGAAACUUCUGGCAGGACC
Which results are given for B1?
binding signal [1]: -8.88 lnKA; binding signal [2]: -8.38 lnKA; binding signal [3]: -5.81 lnKA; binding signal [4]: -3.32 lnKA

B2: AAAC (dsDNA)
DNA 1: GCTATCTAGTGCTCAGTACGCACTGAAACAGGAAACTTCTGGCAGGACCAGGTCATGAGATCGGAAGAGCACACGTCTGAACTCCAGTCA
DNA 2: TGACTGGAGTTCAGACGTGTGCTCTTCCGATCTCATGACCTGGTCCTGCCAGAAGTTTCCTGTTTCAGTGCGTACTGAGCACTAGATAGC
RNA: AAUUUCUACUCUUGUAGAUAGGAAACUUCUGGCAGGACC
For B2, which binding signal [2] is on record?
The binding signal was -8.48 lnKA.

And the binding signal [3]?
The binding signal was -5.25 lnKA.

And the binding signal [4]?
Its binding signal is -2.57 lnKA.

B3: TGCC (dsDNA)
DNA 1: GCTATCTAGTGCTCAGTACGCACTGTGCCAGGAAACTTCTGGCAGGACCAGGTCATGAGATCGGAAGAGCACACGTCTGAACTCCAGTCA
DNA 2: TGACTGGAGTTCAGACGTGTGCTCTTCCGATCTCATGACCTGGTCCTGCCAGAAGTTTCCTGGCACAGTGCGTACTGAGCACTAGATAGC
RNA: AAUUUCUACUCUUGUAGAUAGGAAACUUCUGGCAGGACC
Which binding signal [1] does the source give for B3 here?
The binding signal was -8.73 lnKA.

And the binding signal [2]?
Its binding signal is -7.76 lnKA.

What about the binding signal [3] of the same binder?
Its binding signal is -1.44 lnKA.

What about the binding signal [4] of the same binder?
Its binding signal is -0.407 lnKA.

B4: GTAT (dsDNA)
DNA 1: GCTATCTAGTGCTCAGTACGCACTGGTATAGGAAACTTCTGGCAGGACCAGGTCATGAGATCGGAAGAGCACACGTCTGAACTCCAGTCA
DNA 2: TGACTGGAGTTCAGACGTGTGCTCTTCCGATCTCATGACCTGGTCCTGCCAGAAGTTTCCTATACCAGTGCGTACTGAGCACTAGATAGC
RNA: AAUUUCUACUCUUGUAGAUAGGAAACUUCUGGCAGGACC
What does the source list for B4?
binding signal [1]: -8.95 lnKA; binding signal [2]: -8.41 lnKA; binding signal [3]: -5.69 lnKA; binding signal [4]: -3.33 lnKA

B5: GGGG (dsDNA)
DNA 1: GCTATCTAGTGCTCAGTACGCACTGGGGGAGGAAACTTCTGGCAGGACCAGGTCATGAGATCGGAAGAGCACACGTCTGAACTCCAGTCA
DNA 2: TGACTGGAGTTCAGACGTGTGCTCTTCCGATCTCATGACCTGGTCCTGCCAGAAGTTTCCTCCCCCAGTGCGTACTGAGCACTAGATAGC
RNA: AAUUUCUACUCUUGUAGAUAGGAAACUUCUGGCAGGACC
B5 was tested. Which binding signal [1] did it give?
The binding signal was -8.85 lnKA.

What about the binding signal [3] of the same binder?
Its binding signal is -5.75 lnKA.

And the binding signal [4]?
The binding signal was -3.49 lnKA.

B6: AACA (dsDNA)
DNA 1: GCTATCTAGTGCTCAGTACGCACTGAACAAGGAAACTTCTGGCAGGACCAGGTCATGAGATCGGAAGAGCACACGTCTGAACTCCAGTCA
DNA 2: TGACTGGAGTTCAGACGTGTGCTCTTCCGATCTCATGACCTGGTCCTGCCAGAAGTTTCCTTGTTCAGTGCGTACTGAGCACTAGATAGC
RNA: AAUUUCUACUCUUGUAGAUAGGAAACUUCUGGCAGGACC
For B6, which binding signal [2] is on record?
Its binding signal is -8.12 lnKA.

And the binding signal [3]?
The binding signal was -2.72 lnKA.

What about the binding signal [4] of the same binder?
Its binding signal is -0.706 lnKA.

B7: GGCG (dsDNA)
DNA 1: GCTATCTAGTGCTCAGTACGCACTGGGCGAGGAAACTTCTGGCAGGACCAGGTCATGAGATCGGAAGAGCACACGTCTGAACTCCAGTCA
DNA 2: TGACTGGAGTTCAGACGTGTGCTCTTCCGATCTCATGACCTGGTCCTGCCAGAAGTTTCCTCGCCCAGTGCGTACTGAGCACTAGATAGC
RNA: AAUUUCUACUCUUGUAGAUAGGAAACUUCUGGCAGGACC
For B7, which binding signal [1] is on record?
Its binding signal is -8.97 lnKA.

What about the binding signal [2] of the same binder?
Its binding signal is -8.43 lnKA.

What about the binding signal [3] of the same binder?
Its binding signal is -5.65 lnKA.

What about the binding signal [4] of the same binder?
The binding signal was -2.64 lnKA.

B8: GTGC (dsDNA)
DNA 1: GCTATCTAGTGCTCAGTACGCACTGGTGCAGGAAACTTCTGGCAGGACCAGGTCATGAGATCGGAAGAGCACACGTCTGAACTCCAGTCA
DNA 2: TGACTGGAGTTCAGACGTGTGCTCTTCCGATCTCATGACCTGGTCCTGCCAGAAGTTTCCTGCACCAGTGCGTACTGAGCACTAGATAGC
RNA: AAUUUCUACUCUUGUAGAUAGGAAACUUCUGGCAGGACC
How did the binding signal [1] turn out when B8 was run?
Its binding signal is -8.98 lnKA.

What about the binding signal [2] of the same binder?
Its binding signal is -8.4 lnKA.

And the binding signal [3]?
The binding signal was -5.24 lnKA.

And the binding signal [4]?
The binding signal was -2.1 lnKA.

B9: TACT (dsDNA)
DNA 1: GCTATCTAGTGCTCAGTACGCACTGTACTAGGAAACTTCTGGCAGGACCAGGTCATGAGATCGGAAGAGCACACGTCTGAACTCCAGTCA
DNA 2: TGACTGGAGTTCAGACGTGTGCTCTTCCGATCTCATGACCTGGTCCTGCCAGAAGTTTCCTAGTACAGTGCGTACTGAGCACTAGATAGC
RNA: AAUUUCUACUCUUGUAGAUAGGAAACUUCUGGCAGGACC
Which results are given for B9?
binding signal [1]: -8.98 lnKA; binding signal [2]: -7.99 lnKA; binding signal [3]: -2.8 lnKA; binding signal [4]: -0.733 lnKA

B10: GTAA (dsDNA)
DNA 1: GCTATCTAGTGCTCAGTACGCACTGGTAAAGGAAACTTCTGGCAGGACCAGGTCATGAGATCGGAAGAGCACACGTCTGAACTCCAGTCA
DNA 2: TGACTGGAGTTCAGACGTGTGCTCTTCCGATCTCATGACCTGGTCCTGCCAGAAGTTTCCTTTACCAGTGCGTACTGAGCACTAGATAGC
RNA: AAUUUCUACUCUUGUAGAUAGGAAACUUCUGGCAGGACC
With B10 as the binder, how does the binding signal [1] read?
Its binding signal is -9 lnKA.

What about the binding signal [2] of the same binder?
The binding signal was -8.01 lnKA.

And the binding signal [3]?
Its binding signal is -5.51 lnKA.

And the binding signal [4]?
The binding signal was -3.27 lnKA.

B11: TCGG (dsDNA)
DNA 1: GCTATCTAGTGCTCAGTACGCACTGTCGGAGGAAACTTCTGGCAGGACCAGGTCATGAGATCGGAAGAGCACACGTCTGAACTCCAGTCA
DNA 2: TGACTGGAGTTCAGACGTGTGCTCTTCCGATCTCATGACCTGGTCCTGCCAGAAGTTTCCTCCGACAGTGCGTACTGAGCACTAGATAGC
RNA: AAUUUCUACUCUUGUAGAUAGGAAACUUCUGGCAGGACC
Which results are given for B11?
binding signal [1]: -8.87 lnKA; binding signal [2]: -8.02 lnKA; binding signal [3]: -5.8 lnKA; binding signal [4]: -3.45 lnKA

B12: GTCA (dsDNA)
DNA 1: GCTATCTAGTGCTCAGTACGCACTGGTCAAGGAAACTTCTGGCAGGACCAGGTCATGAGATCGGAAGAGCACACGTCTGAACTCCAGTCA
DNA 2: TGACTGGAGTTCAGACGTGTGCTCTTCCGATCTCATGACCTGGTCCTGCCAGAAGTTTCCTTGACCAGTGCGTACTGAGCACTAGATAGC
RNA: AAUUUCUACUCUUGUAGAUAGGAAACUUCUGGCAGGACC
With B12 as the binder, how does the binding signal [1] read?
The binding signal was -8.52 lnKA.

What about the binding signal [2] of the same binder?
Its binding signal is -6.38 lnKA.

What about the binding signal [3] of the same binder?
Its binding signal is -2.71 lnKA.

What about the binding signal [4] of the same binder?
The binding signal was -0.526 lnKA.

B13: AAAA (dsDNA)
DNA 1: GCTATCTAGTGCTCAGTACGCACTGAAAAAGGAAACTTCTGGCAGGACCAGGTCATGAGATCGGAAGAGCACACGTCTGAACTCCAGTCA
DNA 2: TGACTGGAGTTCAGACGTGTGCTCTTCCGATCTCATGACCTGGTCCTGCCAGAAGTTTCCTTTTTCAGTGCGTACTGAGCACTAGATAGC
RNA: AAUUUCUACUCUUGUAGAUAGGAAACUUCUGGCAGGACC
Which binding signal [2] does the source give for B13 here?
Its binding signal is -8.41 lnKA.

And the binding signal [3]?
Its binding signal is -5.66 lnKA.

What about the binding signal [4] of the same binder?
Its binding signal is -3.17 lnKA.

B14: AACC (dsDNA)
DNA 1: GCTATCTAGTGCTCAGTACGCACTGAACCAGGAAACTTCTGGCAGGACCAGGTCATGAGATCGGAAGAGCACACGTCTGAACTCCAGTCA
DNA 2: TGACTGGAGTTCAGACGTGTGCTCTTCCGATCTCATGACCTGGTCCTGCCAGAAGTTTCCTGGTTCAGTGCGTACTGAGCACTAGATAGC
RNA: AAUUUCUACUCUUGUAGAUAGGAAACUUCUGGCAGGACC
For B14, which binding signal [2] is on record?
The binding signal was -7.9 lnKA.

What about the binding signal [3] of the same binder?
Its binding signal is -2.33 lnKA.

What about the binding signal [4] of the same binder?
Its binding signal is -0.621 lnKA.

B15: AAAG (dsDNA)
DNA 1: GCTATCTAGTGCTCAGTACGCACTGAAAGAGGAAACTTCTGGCAGGACCAGGTCATGAGATCGGAAGAGCACACGTCTGAACTCCAGTCA
DNA 2: TGACTGGAGTTCAGACGTGTGCTCTTCCGATCTCATGACCTGGTCCTGCCAGAAGTTTCCTCTTTCAGTGCGTACTGAGCACTAGATAGC
RNA: AAUUUCUACUCUUGUAGAUAGGAAACUUCUGGCAGGACC
For B15, which binding signal [2] is on record?
Its binding signal is -8.45 lnKA.

And the binding signal [3]?
Its binding signal is -5.7 lnKA.

And the binding signal [4]?
Its binding signal is -3.44 lnKA.

B16: TGCA (dsDNA)
DNA 1: GCTATCTAGTGCTCAGTACGCACTGTGCAAGGAAACTTCTGGCAGGACCAGGTCATGAGATCGGAAGAGCACACGTCTGAACTCCAGTCA
DNA 2: TGACTGGAGTTCAGACGTGTGCTCTTCCGATCTCATGACCTGGTCCTGCCAGAAGTTTCCTTGCACAGTGCGTACTGAGCACTAGATAGC
RNA: AAUUUCUACUCUUGUAGAUAGGAAACUUCUGGCAGGACC
What does the source list for B16?
binding signal [1]: -8.93 lnKA; binding signal [2]: -8.02 lnKA; binding signal [3]: -2 lnKA; binding signal [4]: -0.483 lnKA
